# Screening results as filed in PubChem.
# Six1-Eya2 blk – blocks human Six1 binding to Eya2; Q15475+O00167; AlphaScreen GST-Six1/His-Eya2 binding, biochemical; hits give low values; activity change, % (no concentration beside the values); 0.56% of 360,000 active; AID 651725; in the data active = activity change below about -65%; inconclusive = mostly about -30% to -63%
#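 Homogeneous AlphaScreen proximity assay pairing GST-Six1 with His-tagged Eya2 (added as 5X mix: 250 nM and 500 nM) in 50 mM Tris pH 8.0, 300 mM NaCl, 1 mM TCEP. Glutathione donor and nickel acceptor beads; 1 h, 37 °C, dark.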
# G9a block – inhibitors of human histone lysine methyltransferase G9a; AID 504332; G9a H3K9 monomethylation, AlphaScreen, 2 h; Q96KQ7; 8.8% of 350,000 active; Potency, µM (series often up to 102 µM), hits mostly inhibitors; note: nearly all actives have a fitted effect of over 75% in size
# Target sequence (Q96KQ7 913-1193 limits assumed): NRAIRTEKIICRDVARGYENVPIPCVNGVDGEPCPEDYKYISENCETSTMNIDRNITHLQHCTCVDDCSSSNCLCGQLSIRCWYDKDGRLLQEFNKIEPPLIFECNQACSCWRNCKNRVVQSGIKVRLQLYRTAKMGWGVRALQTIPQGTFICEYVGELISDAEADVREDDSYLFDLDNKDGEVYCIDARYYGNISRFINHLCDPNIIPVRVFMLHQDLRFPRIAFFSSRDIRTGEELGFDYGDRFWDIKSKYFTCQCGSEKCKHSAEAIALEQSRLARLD
#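 Compounds were preincubated with 20 nM G9a for 15 min, after which biotinylated H3K9 peptide (500 nM) and SAM (20 uM) started a 2 h room-temperature reaction. Monomethylated product was quantified by antibody-based AlphaScreen chemiluminescence.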
# CtBP-E1A inh – CtBP/E1A binding inhibition | AlphaScreen GST-E1A/His-CtBP binding, 1536-well; hits give low values | 0.49% of 340,000 active | activity change, % (test concentration not listed); in the data active = activity change below about -65%; inconclusive = mostly about -30% to -63%
#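 Homogeneous bead-based format: GST-tagged E1A captured on glutathione donor beads, His-tagged CtBP on nickel acceptor beads; compounds precede bead addition by 2 h at 37 °C.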
# HP1b chromo inh – HP1-beta chromodomain-methylated histone interaction inhibition; P83916; AlphaScreen HP1-beta / biotin-H3K9me3 peptide binding; Potency, µM (doses to about 114 µM), usual class: inhibitors; 0.56% of 390,000 active; AID 540317; note: nearly all actives have a fitted effect of over 70% in size
# Target sequence (P83916 whole entry, looked up): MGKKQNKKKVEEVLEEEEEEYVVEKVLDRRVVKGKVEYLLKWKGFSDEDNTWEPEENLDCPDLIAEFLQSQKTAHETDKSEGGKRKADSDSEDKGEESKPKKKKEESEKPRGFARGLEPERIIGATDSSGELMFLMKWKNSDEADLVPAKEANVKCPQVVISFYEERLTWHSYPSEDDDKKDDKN
#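 AlphaScreen: HP1-beta (50 nM) preformed 30 min with biotin-H3(1-18)K9me3 peptide (50 nM) in PBS pH 7.4, 0.01% Tween-20. Compound added for 30 min at RT, then streptavidin donor/nickel chelate acceptor beads (10 ug/mL) for 30 min.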
# BAZ2B inh – inhibitors of human BAZ2B bromodomain | Q9UIF8 | 4.4% of 360,000 active | AlphaScreen BAZ2B-H3K14Ac peptide displacement | Potency, µM (series often up to 114 µM), usual class: inhibitors | AID 504333; note: nearly all actives have a fitted effect of over 60% in size
#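 AlphaScreen displacement of biotin-H3(5-23)K14Ac peptide (50 nM final) from BAZ2B (50 nM final) in PBS pH 7.4, 0.01% Tween-20; complex preformed 30 min RT, then compounds (top 110 uM) 30 min RT, beads 20 min dark.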
# JMJD2A Tudor – JMJD2A Tudor domain (human) inhibition; O75164; AlphaScreen JMJD2A-Tudor / H3K4me3 peptide binding; Potency, µM (doses to about 114 µM), usual class: inhibitors; 4.4% of 390,000 active; note: nearly all actives have a fitted effect of over 50% in size
# A number is an active result; - = inactive; ? = inconclusive; . = no result given; [ ] = remark or other dose. Most compounds without a hit are left out; they make up all but 10% or so of the library. Unless noted, calls come from the whole dose curve; as a rule, active = well fitted inhibition curve with a large enough effect; inconclusive = small, poorly fitted or top-dose-only effect; inactive = no such curve, though single readings can be large or run the other way.
SMILES,Six1-Eya2 blk,G9a block,CtBP-E1A inh,HP1b chromo inh,BAZ2B inh,JMJD2A Tudor
O=C(CSc1ccsc1[N+](=O)[O-])NC1CCCC1,-,32µM,-,-,-,-
COc1ccc(OC)c(-c2nnc(NC(=O)C(C)Sc3nncn3C)s2)c1 (configuration not stated),-,32µM,-,-,-,-
S=C(NCCCN(Cc1ccc(Cl)c(Cl)c1)c1ccc(Br)cn1)NCCc1cnc[nH]1,.,.,.,.,.,39.8µM
Cn1nnnc1NC(=O)c1ccccc1Cl,-,40µM,-,-,50µM,?
CC(C)CCC(C(=O)NC(C)c1ccccc1)C(=O)NC(C)c1ccccc1 (configuration not stated),-,-,-,-,?,22.4µM
COc1ccccc1N=Nc1c(C)n[nH]c1C,-,-,-,-,-,-
Fc1ccc([C@@H]2Nc3ccccc3[C@@H]3C=CC[C@@H]32)cc1,.,2.2µM,.,-,-,?
CCOC(=O)C1(C)C=C(Nc2ccc(C(=O)O)cc2)C(=O)N1c1ccc(C(=O)O)cc1 (configuration not stated),.,-,.,-,-,-
Cc1ccc(NC(=O)C(Cc2ccccc2)NS(=O)(=O)c2ccc3c(c2)CCC(=O)N3)cc1 (configuration not stated),.,-,.,-,-,-
Cc1nc(NC(=S)NC(=O)c2ccccc2)sc1C(=O)N(C)C,-,?,-,-,-,-
Cc1ccc(CNS(=O)(=O)c2cc(F)ccc2CN2C(=O)c3cccnc3C2=O)o1,-,?,-,-,50µM,-
O=C(O)Cc1cccc(OCCCN(Cc2cccc(C(F)(F)F)c2Cl)CC(c2ccccc2)c2ccccc2)c1,.,18µM,.,.,.,.
COc1ccc(-c2csc(NC(=O)CSc3nnc(Nc4ccccc4C)s3)n2)cc1,-,11µM,-,-,-,-
COc1cccc(CNCc2ccccn2)c1OC,?,-,-,-,?,56µM
Cc1nc2nc(SCC(=O)NCCCN3CCCCCC3)nn2c(C)c1Cc1ccccc1Cl,-,79µM,-,-,-,?
Cc1cnc(C(=O)OCC(=O)N=c2sccn2Cc2ccccc2Cl)cn1,-,-,-,-,-,-
O=C(CN1CCN(c2ccc(F)cc2)CC1)NCc1ccc(F)cc1,-,-,.,-,-,-
Cc1ccc(OCCSc2ncnc3nc[nH]c23)cc1,-,40µM,-,-,-,-
COc1ccccc1CNC(=O)CN1C(=O)COc2ccc(S(=O)(=O)Nc3ccccc3)cc21,.,-,.,-,-,-
CC(=O)c1cccc(Nc2nc(-c3sc(N)nc3C)cs2)c1,?,79µM,-77,?,35µM,?
COc1cccc(CN(Cc2ccco2)C(c2ccc(F)cc2)c2nnnn2C(C)(C)C)c1 (configuration not stated),-,50µM,-,-,-,-
Cc1ccccc1CNCc1c(C(=O)O)c(C)n(Cc2ccc(F)cc2Cl)c1C,.,-,.,-,-,-
CN=c1scc(-c2cccs2)n1/N=C/c1ccc(O)c(O)c1O,-77,7.9µM,-88,5µM,25µM,25µM
CC1Cc2ccccc2N1C(=O)COC(=O)/C=C/c1cccc(F)c1 (configuration not stated),-,-[2.33 µM],-90,-,-,-
CCOC(=O)C1=C(O)/C(=C/c2ccc(-c3ccccc3C(=O)O)o2)SC1=Nc1ccc(C)cc1,-,-,-,-,-,50µM
SMILES,Six1-Eya2 blk,G9a block,CtBP-E1A inh,HP1b chromo inh,BAZ2B inh,JMJD2A Tudor
CC(=O)OCCNc1cc(Sc2nc3ccccc3[nH]2)c2nonc2c1[N+](=O)[O-],?,4µM,-,?,?,56µM
Cc1cccc(NC(=O)CCCCCn2c(=O)[nH]c3ccsc3c2=O)c1,.,-,.,-,-,-
Cc1nc2sccn2c(=O)c1S(=O)(=O)NCc1ccc(F)cc1,.,-,.,-,-,-
Cc1cccc2sc(NNC(=O)c3ccc(S(=O)(=O)N4CC(C)CC(C)C4)cc3)nc12 (configuration not stated),-,50µM,-,-,8.9µM,22µM
CCCCn1c(N)c(-c2nc3ccccc3o2)c2c([N+](=O)[O-])nn(CC)c(=O)c21,-,-,-,-,-,-
CCCCNC(=O)c1cccc(-n2c(C)nc3cccnc32)c1,.,-,.,-,-,-
CCN(CC)c1ccc(/C=N/N2CCOCC2)cc1,-,11µM,-,?,?,?
Cn1nnnc1SCC1=C(C(=O)O)N2C(=O)C(NC(=O)C(O)c3ccccc3)C2SC1 (configuration not stated),.,-[2.33 µM],.,.,.,.
CN(C)c1ccc(-c2csc(C(O)c3ccccc3)n2)cc1 (configuration not stated),-,.,?,.,.,.
CCOc1ccc(CN2CCNC(=O)C2CC(=O)N(C)Cc2nonc2C)cc1 (configuration not stated),-,50µM,-,-,-,-
O=C(O)c1cccc(N2C(=O)c3cc([N+](=O)[O-])cc4cc([N+](=O)[O-])cc(c34)C2=O)c1,-75,.,-68,?,56µM,50µM
CCOc1cccc(-c2cc(C(=O)Nc3ccon3)c3ccccc3n2)c1,-,20µM,-,-,-,-
O=S(=O)(NC1CC1)c1ccc(S(=O)(=O)N(Cc2ccccn2)C2CC2)cc1,-,70.8µM,-,-,-,-
COc1cccc(NC(=O)c2ccc(CNS(=O)(=O)c3ccc4c(c3)C(C)(C)C(=O)N4C)cc2)c1,.,-,.,-,?,-
COc1ccc(C(=O)CSc2nnc(-c3ccccn3)n2Cc2ccco2)cc1,?,?,?,-,?,?
CC1S/C(=N/N=C/c2ccco2)N(Cc2ccc(F)cc2)C1=O (configuration not stated),-,50µM,.,-,?,-
CN(c1ccccc1)c1ccc(/C=C(/CCC(=O)O)c2nc3ccccc3s2)cc1[N+](=O)[O-],?,.,-,?,.,22.4µM
CCc1ccccc1NCc1nnc2n1CCCCC2,.,-,.,-,-,-
O=C(NCCS(=O)(=O)N1CCN(c2ccc(F)cc2)CC1)C(c1ccccc1)c1ccccc1,.,-,.,-,-,-
COC(=O)c1ccc(O)c(Sc2cc(C(=O)OC)ccc2O)c1,-,10µM,-,-,-,-
COc1ccc(OC)c(-n2c(-c3cccc(S(=O)(=O)N(C)C)c3)n[nH]c2=S)c1,-,2.5µM,-,-,.,?
O=c1c(-c2cc(-c3ccccc3)nc3c2COc2ccc(Cl)cc2-3)coc2ccccc12,.,-,.,-,-,-
COCC(=O)NCc1nc2cccnc2n1Cc1ccc(F)cc1,.,-,.,-,-,-
CCOc1ccc(CCNC(=O)CCCc2nnc3n(CC)c(=O)c4sccc4n23)cc1,.,-,.,-,-,-
